Measurements as given in PubChem BioAssay.

Experiment: inhibitors of poly I:C-induced TLR3 signaling, primary screen, cell-based, poly I:C stimulus, luciferase, 10K MLSCN set (AID 602277)
Details: HEK293-TLR3 RL24 IRF3 luciferase reporter, at 10 µM, active compounds read high;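 active = inhibition of the reporter signal at or above 50%; inactive = inhibition below 50%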

inhibition, inactive:
COc1ccccc1CCNC(=O)C1CCCO1 (stereo not given) -9.53%, CSc1ccccc1NC(=O)C1CCCO1 (stereo not given) -1.95%, Cn1c(=O)cc(OCCCC(=O)N2CCCCC2)c2ccccc21 36.6%, CCCc1[nH]nc2c1C(c1cn[nH]c1-c1ccc(F)cc1)C(C#N)=C(N)O2 (stereo not given) 23.5%, CN1C(=S)SC(C)(NO)C1(C)C (stereo not given) 16%, O=C(NCc1ccc2c(c1)OCO2)C1CCC(CNc2c(N3CCCCC3)c(=O)c2=O)CC1 (stereo not given) 24.7%, CC(C)(CO)NC(=O)CCCOc1ccc(Cl)cc1Cl -47.8%, CN(C(=O)C1CCOC1)c1nnc(-c2cccnc2)s1 (stereo not given) -24.2%, COc1ccc(OC)c2[nH]c(=O)c(CCNC(=O)CC(C)C)cc12 2.61%, COc1ccc(S(=O)(=O)N2CCCC2C(=O)Nc2ccc(O)cc2)cc1 (stereo not given) 12.2%, CCN(CC)Cc1nc2c(c(=O)[nH]1)C1(CCCCC1)Cc1ccccc1-2 10.5%, COc1ccc(NC(=O)C2CCCCN2S(=O)(=O)c2ccc(F)cc2)cc1 (stereo not given) 42.2%, CCOC(=O)c1c(NC(=O)c2cccs2)sc2c1CCN(C(=O)OCC)C2 -1.84%, Cc1c(NC(=O)c2ccc(COc3ccc4ccccc4c3)o2)c(=O)n(-c2ccccc2)n1C -61.2%, CCOc1ccccc1N(C(=O)c1ccco1)C(C(=O)NC1CCCC1)c1cccnc1 (stereo not given) 13.5%, CCn1cc(C(=O)NCc2ccccc2OC)c(=O)c2cc(S(=O)(=O)N(C)C)ccc21 23.7%, CC1CCCN(C(=O)CN2CCN(C(=O)c3ccco3)CC2)C1 (stereo not given) 14.7%, N#Cc1nc(COc2ccccc2Cl)oc1N1CCCCCC1 0.00693%, Cc1nc2sc(C(c3cccc(F)c3)N3CCC(C)CC3)c(O)n2n1 (stereo not given) 17%, CC1CCCN(c2ccc(C(=O)NCc3cccs3)cn2)C1 (stereo not given) -71.3%, O=C(C1CCC(CNS(=O)(=O)c2cccc3cccnc23)CC1)N1CCCC1 (stereo not given) 14.6%, O=C1c2ccccc2C(Nc2ccc3c(c2)OCO3)N1Cc1ccc2c(c1)OCO2 (stereo not given) 27.2%, NC(=O)C1CCN(C(=O)c2cc3n(n2)C(C(F)(F)F)CC(c2ccco2)N3)CC1 (stereo not given) 24.2%, O=C(Cn1ncc2c1-c1ccccc1OC2)Nc1ccc(Cl)cn1 29.8%, O=C(NC1CCCCC1)C(c1ccc(Cl)cc1)N(C(=O)c1cnccn1)c1ccc2c(c1)OCO2 (stereo not given) 7.2%, COc1ccc(NC(=O)c2cnc3n(c2=O)CCS3)cc1OC -20.9%, COc1ccccc1N1CCN(C(=O)CSc2nc3ncnc(N)c3[nH]2)CC1 23.6%, CC(C)(C)c1nc(CN2CCOCC2)ccc1O 29.3%, Cc1ccccc1C(=O)NC1CCN(Cc2nnnn2Cc2ccccc2)CC1 19.8%, COCCn1c(C)c(C(=O)O)sc1=S -6.08%, Cc1sc2nc(SCC(=O)N3CCN(CCO)CC3)n(-c3ccccc3)c(=O)c2c1C 31%, O=C(c1ccco1)N1CCN(c2nc(C(F)(F)F)nc3c2nnn3Cc2ccccc2)CC1 -42%, Cc1ccccc1CN1CCN(C(=O)c2cccc(F)c2)CC1 12%, CCOC(=O)c1c(COC(=O)c2ccco2)nc2ccccc2[n+]1[O-] 15.1%, COC(=O)CCCCC(=O)C1C(=O)CC(C)(C)C(C(=O)OC)C1=O (stereo not given) 3.35%, COCCn1c(CN2CCN(c3ccccc3F)CC2)nc2c1c(=O)n(C)c(=O)n2C -9.11%, CC(C)(C#N)Nn1cnnc1 21.2%, CCC(C)(C(=O)NC1CCCC1)N(Cc1cccs1)C(=O)Cc1cccs1 (stereo not given) 44.6%, COc1cccc(CN=CC2=C(O)CC(C)(C)CC2=O)c1OC 3.58%, Cc1[nH]c2c(C)cccc2c(=O)c1Br 7.69%
